Reference: PubChem BioAssay AID720560 (Broad Institute, 2013)
Results with a measured potency or affinity are listed apart. Results filed as inconclusive are left out. The source made the active and inactive calls.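 Rule for the calls: active = signal drop whose fitted half-maximal concentration is at most twice the top valid dose; inconclusive = flat moderate drop between 30 and 70 percent, or an unreliable fit; inactive = the rest.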

assay: hypoxia HIF reporter signal reduction – HeLa cells, luminescence, dry powder samples, 2158-08, ARNT-TACC3 inhibitor project, dose response (AID 720560); conditions: HeLa 3xHRE-luciferase reporter; series mostly up to 60 µM

outcome, inactive:
Cc1ccc(C(=O)Nc2nc(-c3ccccn3)cs2)cc1S(=O)(=O)N1CCOCC1
C=CC1=C(C(=O)O)N2C(=O)[C@@H](NC(=O)/C(=N\O)c3csc(N)n3)[C@H]2SC1 (stereo in doubt)
CC1CCN(S(=O)(=O)c2ccc(C(=O)Nc3nnc(-c4ccno4)o3)cc2)CC1
CC1CCN(S(=O)(=O)c2ccc(C(=O)Nc3nnc(-c4ccccn4)o3)cc2)CC1
O=C(CSc1ccc(-c2ccccn2)nn1)Nc1ccccc1
O=C(CSc1ccc(-c2ccccn2)nn1)N1CCCC1
O=C(Nc1nnc(C2=COCCO2)o1)c1ccc(S(=O)(=O)N2CCCCC2)cc1
Cc1c(C(=O)N(C)C)sc2nc(-c3ccccn3)[nH]c(=O)c12
Cc1nnc(NC(=O)c2ccc(S(=O)(=O)N3CCCCC3)cc2)o1
O=C(CSc1ccc(-c2ccccn2)nn1)NC1CCCCC1
